Screening data as filed in PubChem BioAssay.
NS1 function inh: blocks influenza NS1 protein function; Potency, µM (series often up to 46.1 µM), inactives show at the top dose activity, positive = more growth; AID 2326; actives 0.4% (n = 270,000); further: potency means the concentration at half of the fitted maximal effect; actives are rising curves; nearly all actives have a fitted effect of over 50% in size
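Read-out: OD600 growth recovery of NS1-expressing budding yeast. Cells grown overnight at 30C in -URA glucose medium, washed, resuspended and diluted 1:100 in 2% galactose assay medium, pH 6.0. Same strain lacking NS1 served as positive control.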
SARS PLpro yeast: SARS-CoV PLP inhibition in yeast; S. cerevisiae expressing SARS-CoV PLpro, growth rescue; Potency, µM (titrated, usually from 32.9 µM), without a hit: at the highest dose activity, positive = growth rescue, usual class: activators; actives 0.19% (n = 330,000); AID 485353; further: potency means the concentration at half of the fitted maximal effect; 0% is about no effect; nearly all actives have a fitted effect of over 55% in size
Cycloheximide cs: counter-screen for Shiga toxin inhibitors: cycloheximide protein synthesis inhibition. cell reporter, cycloheximide protein synthesis inhibition counterscreen. max response, %. actives 12% (n = 300,000). AID 2314; in the data active means max response mostly above about 13%, no sharp cut-off; inactive means mostly below about 14%; further: read at 38.3 µM for the half of the compounds with a filed dose; 0% is about no effect
Shiga toxin inh: blocks Shiga toxin action in Vero cells; actives 9.2% (n = 290,000); inhibition, % at 38.7 µM; Vero cells, Shiga toxin protein synthesis inhibition reporter; in the data active means inhibition mostly above about 28%, no sharp cut-off; inactive means mostly below about 43%; further: 0% is about no effect
An asterisk follows results filed as active; ? = inconclusive; · = no result given; + = active, no number; [ ] = dose if it differs, or a comment. The list is not random: actives were taken first. Their share in the collection is about 12%. Unless noted, the call rests on the fitted dose curve.

SMILES	NS1 function inh	SARS PLpro yeast	Cycloheximide cs	Shiga toxin inh
CCOC(=O)C1CCCN(C(=S)Nc2cccc(Cl)c2C)C1 (configuration not stated)	2%	?	-8	-15
NC(=O)c1ccccc1OCc1nnc(-c2ccccc2Br)o1	10%	-6%	19	65*
COc1ccc(N=c2oc3ccccc3cc2C(=O)Nc2ccccn2)cc1OC	-3%	-1%	52*	98*
N/C(=N\OC(=O)COc1ccccc1)c1ccccn1	-11%	-20%	34*	66*
O=c1c2sccc2nc(SCc2ccc([N+](=O)[O-])cc2)n1Cc1ccccn1	12%	10%	26*	62*
CC(C)n1c(NCc2cc(Cl)ccc2O)nc2ccccc21	-33%	13%	-10	-19
CCCC(C)NC(=O)c1cccc(Oc2ccccc2)c1 (configuration not stated)	·	3%	23*	60*
Cc1ccc(-c2cc(C(=O)O)c3cc(Br)ccc3n2)s1	-60%	1%	23*	42*
Cc1ccc2c(C)c(C(=O)NCC(C)(C)N3CCOCC3)oc2c1C	-2%	-1%	13	-6
c1ccc(-c2ccc(-c3nc(-c4cccnc4)no3)cc2)cc1	-46%	2%	33*	35
O=C(CCc1ccccc1)NCC(=O)N/N=C/c1ccc2c(c1)OCO2	14%	17%	19*	53*
Cc1ccc(C)c(N=Nc2nc3ccccc3n2C)c1	-148%	-21%	47*	76*
O=C(NCC1CCCO1)c1cc(-c2ccncc2)nc2ccc(S(=O)(=O)N3CCOCC3)cc12 (configuration not stated)	1%	0%	-2	-10
O=C1OC(c2ccccc2)=N/C1=C\C=C\c1ccccc1[N+](=O)[O-]	5%	23%	-1	-3
CC(C)(C)c1ccc(-c2nc(C#N)c(NCc3ccncc3)o2)cc1	-42%	-8%	57*	91*
O=[N+]([O-])c1ccccc1N/N=C/c1cc2ccccc2nc1Cl	14%	-3%	38	+
CCC(=O)Nc1c2c(nn1-c1cccc(Cl)c1)CS(=O)(=O)C2	-11%	-11%	-4	-4
O=c1ccc2ccc(OCc3nnc(-c4ccccc4Br)o3)cc2o1	0%	0%	18	43*
COc1cccc([C@@H]2Oc3ccc(Br)cc3C(=O)[C@H]2OC(=O)NC2CCCC2)c1	7%	5%	-2	12
CCCn1cc(S(=O)(=O)c2ccc(Cl)cc2)c(=O)c2cc(OC)ccc21	-2%	-1%	-5	-5
Cc1cc(C(=O)NNC(=O)c2ccc(Cl)c(S(N)(=O)=O)c2)c(C)o1	·	2%	·	·
CCCc1nc(-c2ccccc2)c(-c2ccc(OC)c(OC)c2)c(=O)[nH]1	5%	?	-2	-2
CC(=O)c1ccc(N2CCN(C(=O)c3cc(C)on3)CC2)cc1	?	5%	12	14
Cc1ccc(NC2=Nc3ccccc3CC2)cc1	-35%	27%	11*	32
O=C1NC(c2ccccc2Cl)=N/C1=C/c1ccco1	-4%	-1%	38*	61*
SMILES	NS1 function inh	SARS PLpro yeast	Cycloheximide cs	Shiga toxin inh
O=C(CC1C(=O)N(c2ccccc2)C(=S)N1c1ccccc1)c1ccc(Br)cc1 (configuration not stated)	9%	4%	0	13
CCOc1cccc(OCCCOc2ccccc2)c1	5%	-1%	15*	13
O=C(Nc1ccccc1)c1ccc(-c2ccc(F)cc2)s1	2%	-1%	36*	88*
CCn1cc(C(=O)NCC(OC)OC)c(=O)c2cc(S(=O)(=O)N3CCC(C)CC3)ccc21	-8%	-3%	9	-7
CS(=O)(=O)c1ccccc1C(=O)N1CCN(Cc2ccccc2)CC1	·	0%	0	2
CC1CC(C)(C)NC(=S)N1CCCC(=O)NCCc1ccc(Cl)cc1 (configuration not stated)	·	-2%	-1	19
CCOc1ccc(CN2CCC(C(=O)Nc3cccc(-c4ccn[nH]4)c3)CC2)cc1Cl	12%	-2%	24*	43*
CCOC(=O)c1c(C)oc2c1c(C(c1cccnc1)N1CCN(C)CC1)c(O)c1ccccc12 (configuration not stated)	-70%	-12%	53*	156*
Cc1cc(C)cc(NC(=S)N2CCCC2)c1	3%	5%	-3	-4
CC12C=CC(=O)C=C1[C@@H](F)CC1C2C(O)CC2(C)C1CC[C@]2(O)C(=O)CO (some centres not stated)	·	·	3	33
CC(C)CCNC(=O)CN(C(=O)CCC(=O)Nc1ccccn1)c1ccc2c(c1)OCO2	-3%	0%	-2	-2
Nc1cccc(-c2nc3ccccc3s2)c1	-12%	2%	31*	69*
C/C(N)=C(/C#N)C(=O)CSc1nc2ccccc2[nH]1	5%	-1%	35*	67*
O=C1/C(=C/c2ccc([N+](=O)[O-])cc2)CCc2ccccc21	-5%	-3%	71*	127*
Nc1ccc(S(=O)(=O)NCc2nccs2)cc1	-2%	·	·	·
CC1CCN(C(=O)CSc2nnc(-c3ccccc3F)o2)CC1	-5%	-1%	15	56*
CC1CCc2sc(C(=O)N/N=C/c3ccc(O)cc3)cc2C1 (configuration not stated)	-7%	-1%	45*	54*
Cc1ccccc1NC1=C/C(=N\S(=O)(=O)c2ccc(C(=O)O)cc2)c2ccccc2C1=O	-5%	-5%	19	36*
N#Cc1ccc(OCc2ccc(C(=O)O)o2)cc1	5%	-3%	-3	4
COc1cc(/C=C/C(=O)OCC(=O)Nc2cc(C(F)(F)F)ccc2N2CCOCC2)ccc1O	17%	-1%	-2	-14
COc1ccc(OCc2nnc(SCC(=O)NC3CC4CCC3C4)o2)cc1 (configuration not stated)	-2%	-1%	28*	44
COc1ccc(-c2noc(C3CCCN(C(=O)c4ccc(C)cc4)C3)n2)cc1 (configuration not stated)	-10%	2%	15	11
O=C(Cn1nc(C(=O)O)c2ccccc2c1=O)Nc1cccc(S(=O)(=O)N2CCCC2)c1	·	4%	·	·
CS(=O)(=O)c1ccccc1C(=O)Nc1cccc(-c2nc3ccccc3o2)c1	-8%	-2%	23*	12
CN=CC1=C(O)c2ccccc2C1=O	-1%	-4%	41*	76*
SMILES	NS1 function inh	SARS PLpro yeast	Cycloheximide cs	Shiga toxin inh
CCCc1nc2oc3ccccc3c(=O)c2c(=O)n1-c1ccc(C)cc1	-7%	-1%	36*	66*
Cc1cc(C)c2cc(C(=O)Nc3ccc4c(c3)OCO4)[nH]c2c1	1%	1%	-4	-14
CCOc1ccc(NS(=O)(=O)c2ccc(C)c(C(=O)NCCCn3ccnc3)c2)cc1	14%	3%	-4	19
Cc1nn(C)cc1/C=C/C(=O)c1ccc(O)cc1	-12%	6%	38*	40*
O=C(N/N=C/c1ccc2c(c1)OCO2)C(=O)Nc1cccc(Cl)c1	7%	3%	16*	65*
COc1cccc(C(=O)COc2ccc(NC(=O)c3cccs3)cc2)c1	18%	2%	19*	20
COc1cc(/C=N/NC(=O)CN2CCCCC2)ccc1OCc1ccccc1	-39%	-11%	28*	+
CCN(CC(=O)Nc1ccc(NC(C)=O)cc1)C(=O)CSc1nnc(-c2ccco2)n1CC	·	-7%	·	·
C=CCNc1nc(-c2ccc(OC)cc2OC)cs1	-47%	5%	38*	69*
COc1ccc(C(c2c(C)[nH]n(-c3ccccc3)c2=O)c2c(C)[nH]n(-c3ccccc3)c2=O)cc1OC	-7%	13µM*	-2	-6
O=C1OCC2=C1C(c1ccccc1)CC(=O)N2c1ccccc1 (configuration not stated)	·	3%	-3	17
O=C(c1ccc(Cl)c([N+](=O)[O-])c1)N1CCN(C(=O)c2ccco2)CC1	·	0%	7	-21
CCOC(=O)C(C)OC(=O)C1=C(C)NC(=O)NC1c1ccc2c(c1)OCO2 (configuration not stated)	12%	-2%	-2	12
COc1ccccc1N1CCN(C2CCN(S(=O)(=O)c3ccc(NC(C)=O)cc3)CC2)CC1	9%	0%	-1	-6
